# Compound activity (PubChem)
# Hits are enriched below; roughly 2.4% of the tested compounds scored in any of these assays.
# SENP8 block-1: SENP8 (human) protease inhibition; Q96LD8; recombinant SENP8, Nedd8 substrate fluorescence; inhibition, % at 20 µM; 0.64% of 360,000 active; AID 602440; in the data active = inhibition mostly above about 40%, no sharp cut-off; inactive = mostly below about 27%
# SENP6 block: blocks the human protease SENP6 | Q9GZR1 | Recombinant SENP6 catalytic domain, aminoluciferin luminescence | inhibition, % at 10 µM | 1.8% of 330,000 active | AID 2599;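 active = inhibition above about 50% at the single tested dose, limit read from the data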;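 note: plate controls were DMSO wells with enzyme for no effect and DMSO wells lacking enzyme for full effect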
# Target sequence (Q9GZR1 628-1112 limits assumed): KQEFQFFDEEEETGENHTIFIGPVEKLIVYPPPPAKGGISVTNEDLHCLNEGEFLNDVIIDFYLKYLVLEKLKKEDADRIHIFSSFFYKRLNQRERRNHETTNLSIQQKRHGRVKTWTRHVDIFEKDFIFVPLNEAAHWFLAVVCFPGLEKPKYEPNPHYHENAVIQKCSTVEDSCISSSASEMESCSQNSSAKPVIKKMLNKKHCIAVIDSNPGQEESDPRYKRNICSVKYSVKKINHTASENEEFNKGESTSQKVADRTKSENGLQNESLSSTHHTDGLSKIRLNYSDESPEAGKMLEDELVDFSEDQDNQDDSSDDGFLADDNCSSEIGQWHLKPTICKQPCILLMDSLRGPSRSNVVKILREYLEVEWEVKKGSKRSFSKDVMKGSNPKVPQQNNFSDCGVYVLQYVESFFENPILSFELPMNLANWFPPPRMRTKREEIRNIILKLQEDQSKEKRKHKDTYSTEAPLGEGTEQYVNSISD
# SENP7 block: blocks the human protease SENP7; 1.5% of 330,000 active; Q9BQF6; recombinant SENP7, Z-RLRGG-aminoluciferin luminescence, 40 min; inhibition, % at 5 µM;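 active = inhibition above about 50% at the single test dose, limit read from the data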;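 note: plate controls were DMSO with enzyme for no effect and no enzyme buffer wells for full effect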
# Platelet DG rel: modulates dense granule release in human platelets; human platelet-rich plasma, SFLLRN dense granule ATP release, luminescence; inhibition, %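 (compounds screened at 7.5 µM in platelet-rich plasma)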; 0.22% of 300,000 active; AID 1663;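 active = mean replicate score, as percent of positive control, at or above 50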
# SENP8 block-2: SENP8 protease inhibition; 1.2% of 330,000 active; Q96LD8; purified SENP8, Z-RLRGG-aminoluciferin cleavage, luminescence; inhibition, % at 10 µM; in the data active = inhibition above about 50%
# SENP8 conf: human SENP8 inhibition, confirmed; Recombinant SENP8, Z-RLRGG-aminoluciferin luminescence, 60 min; AID 488912; 40% of 6,200 active; inhibition, % at 12.5 µM; shares compounds with SENP7 block;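 active = mean inhibition across replicates above about 50%, limit read from the data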
# SENP6 conf: confirmation of human SENP6 protease inhibitors; shares compounds with SENP7 block; AID 488915; inhibition, % at 12.5 µM; recombinant SENP6, Z-RLRGG-aminoluciferin luminescence; 58% of 6,200 active
# SENP7 confirm: human SENP7 inhibition, confirmed; AID 488917; shares compounds with SENP7 block; recombinant SENP7, Z-RLRGG-aminoluciferin luminescence, 40 min; inhibition, % at 12.5 µM; 69% of 6,200 active
# Casp3 select: selectivity test for SENP inhibitors: human caspase-3 inhibition; shares compounds with SENP7 block; purified caspase-3, Z-DEVD-aminoluciferin luminescence, 60 min; inhibition, % at 12.5 µM; 60% of 6,200 active; AID 488918;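 active = mean inhibition above about 50%, limit read from the data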;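 note: plate controls were enzyme with DMSO for no effect and wells without caspase-3 for full effect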
# SENP luc ctr: interferes with luciferase luminescence in SENP counter-screen | shares compounds with SENP7 block | inhibition, % at 12.5 µM | AID 488919 | 39% of 6,200 active | Pre-incubated SENP8/Z-RLRGG-aminoluciferin, luciferase luminescence interference;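 active = mean inhibition above about 50% when retested at one dose, limit read from the data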;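 note: plate controls were DMSO wells with completed reaction for no effect and substrate without enzyme for full effect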
# * hit, by the source's call; i = inactive; . = no result given.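 Rule for the calls, unless noted: active = mean inhibition above about 50% in the one-dose retest (limit read from the data); inactive = the rest.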
SMILES,SENP8 block-1,SENP6 block,SENP7 block,Platelet DG rel,SENP8 block-2,SENP8 conf,SENP6 conf,SENP7 confirm,Casp3 select,SENP luc ctr
Nc1ccc2c(c1)C(=O)c1ccc(Br)cc1-2,13,.,.,.,.,.,.,.,.,.
COc1ccc(-c2nc3ccccc3s2)cc1O,i,97*,100*,.,95*,98*,99*,102*,96*,98*
N#Cc1ccc(CSc2ccccn2)c(Cl)c1,8,-30,1,-1,-5,.,.,.,.,.
Cc1c([N+](=O)[O-])c(C(=O)Nc2ccc3c(c2)OCCO3)nn1C,12,75*,73*,29,42,68*,66*,87*,89*,72*
C(=N\n1cnnc1)/c1cccs1,19,-20,-2,18,1,.,.,.,.,.
CSc1ccccc1C(=O)NC1CCCc2ccccc21 (configuration not stated),2,-24,3,-2,2,.,.,.,.,.
O=c1c2ccccc2cnn1-c1ccc2ccccc2c1,-118,88*,82*,-2,67*,53*,77*,94*,80*,25
CSc1ccc(/C=C/C(=O)NC(=O)c2ccccc2O)cc1,-392,93*,48,1,79*,22,15,10,5,18
COc1cc2c(C#N)c(N3CCN(c4ccccc4OC)CC3)nc(N)c2c(N)n1,-402,16,12,0,0,.,.,.,.,.
CCOc1ccc(C(=O)Nc2cc(C)ccn2)cc1,10,91*,96*,76*,91*,-12,90*,100*,96*,91*
CCOCCCNc1ccc(N2C(=O)CCCC2=O)cc1[N+](=O)[O-],23,-7,2,6,5,.,.,.,.,.
Clc1ccc(OCc2cc(-c3ccccc3)no2)c(Cl)c1,5,84*,3,-4,82*,10,18,18,49,1
COc1ccc(S(=O)(=O)N2CCCOC2CNC(=O)C(=O)NC2CCCC2)cc1 (configuration not stated),14,-7,-9,-5,2,.,.,.,.,.
Cc1c(Cc2ccccc2)c(=O)oc2cc(OCC(=O)N3CCC(C(N)=O)CC3)ccc12,-207,-10,8,-2,-18,.,.,.,.,.
O=C(Nc1nc(=O)c2ccccc2s1)c1ccccc1,19,60*,41,1,43,20,53*,17,27,11
Oc1c(Cl)cc(Cl)cc1C=Nc1cc(C(F)(F)F)ccc1N1CCc2ccccc2C1,-112,15,99*,13,96*,94*,96*,102*,95*,62*
CCN(CC)CC#CCC(OC)(c1ccccc1)c1ccccc1,11,-3,-10,-2,-4,.,.,.,.,.
NS(=O)(=O)c1ccc(NC(=O)C(=O)NCCC(=O)O)cc1,16,-13,5,0,0,.,.,.,.,.
Cc1nc2ccccn2c1-c1ccnn1S(=O)(=O)c1ccc(F)cc1,3,2,5,-2,4,.,.,.,.,.
COc1ccc(N2Cc3ccccc3C2=O)cc1,-83,87*,93*,7,78*,86*,87*,98*,94*,82*
CCOC(=O)c1c(C)[nH]c(C(=O)OCC(=O)c2ccccc2)c1C,-7,51*,39,9,42,46,44,76*,35,17
O=C(Nc1ccc(Cl)cn1)c1cc2ccccc2o1,8,74*,79*,-13,59*,9,64*,82*,70*,28
